Source: PubChem (National Center for Advancing Translational Sciences (NCATS))
Pf growth 96h = P. falciparum growth inhibition at 96 hours; AID 504834; P. falciparum luciferase reporter growth, 96 h; Potency, µM (top dose mostly 28.7 µM), hits mostly inhibitors; hit rate 6.9% among 320,000
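P. falciparum expressing integrated firefly luciferase, in erythrocytes at 2% hematocrit, 0.05% parasitemia, incubated with compounds 96 h at 37 C, 5% CO2. Growth inhibition read as loss of luminescence; two-generation exposure targets delayed-death apicoplast inhibitors.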
Vaccinia Venus = inhibitors of vaccinia virus (Venus reporter); AID 720580; Vaccinia virus Venus reporter expression, fluorescence; hit rate 0.46% among 330,000; Potency, µM (highest dose often 36.5 µM), usual class: inhibitors; calls by dose curve; tested in A549 cells; also: nearly all actives have a fitted effect of over 30% in size
Vaccinia mCherry = vaccinia inhibition (mCherry reporter); Vaccinia virus mCherry reporter infection, fluorescence; Potency, µM (titrated, usually from 36.5 µM), most hits filed as inhibitors; hit rate 0.63% among 310,000; calls by dose curve; tested in A549 cells; also: nearly all actives have a fitted effect of over 35% in size
NS1 inh = influenza NS1 inhibition. AID 2326. hit rate 0.4% among 270,000. Potency, µM (doses to about 46.1 µM); calls by dose curve; also: actives are rising curves; nearly all actives have a fitted effect of over 50% in size
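S. cerevisiae expressing influenza A NS1, grown in glucose, washed, then diluted 1:100 into pH 6.0 -URA galactose medium with 23 nl compound. Growth recovery read as OD600; NS1-free strain serves as control.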
Pf growth 48h = inhibits P. falciparum growth in the first generation, 48 h; P. falciparum luciferase growth in erythrocytes, 48 h; Potency, µM (top dose mostly 28.7 µM), usual class: inhibitors; hit rate 5.9% among 310,000
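A one-generation exposure of luciferase-tagged malaria parasites in RPMI 1640/Albumax erythrocyte culture, 37 C and 5% CO2. Inhibition is inferred from decreased luminescence after adding detection reagent.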
HCV inh = blocks hepatitis C virus; Huh7.5.1 HCVcc-Cre infection, luciferase reporter, 44 h; Potency, µM (titrated, usually from 41.8 µM), most hits filed as inhibitors; hit rate 3.4% among 340,000; AID 651820
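Whole-lifecycle infectious HCVcc-Cre system; cells 1,000/well, compound then virus (~0.5 moi) added 4 h after plating, 44 h culture. Luciferase read 15 sec following 15 min substrate incubation, room temp.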
Large screens that a line does not name were inactive. An excerpt weighted towards active compounds, which were near 11% of everything screened. Unless noted, calls follow the shape of the dose curve; as a rule, active = well fitted inhibition curve with a large enough effect; inconclusive = small, poorly fitted or top-dose-only effect, or another doubt; inactive = no such curve, though single readings can be large or run the other way.

CN(C)C(=O)c1ccc(-n2cnc3ccccc3c2=O)cc1	Pf growth 96h 11.7µM (no result: NS1 inh)
CCC1C(=O)N=C(SCC(=O)Nc2nc3ccccc3s2)NC1=O (stereo not drawn)	none (no result: NS1 inh)
Cc1ccc(-c2nc(CS(=O)CC(=O)NCCCN3CC(C)CC(C)C3)c(C)o2)cc1 (stereo not drawn)	Pf growth 96h inconclusive, Vaccinia Venus inconclusive, NS1 inh inconclusive, HCV inh inconclusive (no result: Pf growth 48h)
COc1ccc(/C=N/Nc2nc(NCc3ccco3)nc(Nc3ccc(OC)cc3)n2)cc1	Pf growth 96h inconclusive, NS1 inh inconclusive, Pf growth 48h 14.7µM, HCV inh inconclusive
O=S(=O)(NCC1CCCO1)c1ccc(S(=O)(=O)N2CCc3ccccc3C2)cc1 (stereo not drawn)	none
Cc1nc2ccccc2c(=O)n1NC(=O)COc1ccccc1	none (no result: Pf growth 96h)
C1CCC2(CC1)C1=C(CCCC1)Nc1nnnn12	none (no result: Vaccinia Venus, Vaccinia mCherry)
COC(=O)CC1C(C(=O)OC)ON2OC(C(=O)OC)C(C(=O)OC)C12 (stereo not drawn)	none (no result: Vaccinia Venus, Vaccinia mCherry)
C#Cc1ccc([C@@H]2C=C(C(=O)Nc3ccccc3)O[C@H](OCC)[C@H]2CCCO)cc1	Pf growth 96h 1.9µM, Vaccinia Venus inconclusive, Pf growth 48h inconclusive
CC(C)(C)OC(=O)C1C(=O)CC(C)(O)C(C(=O)OC(C)(C)C)C1c1cccnc1 (stereo not drawn)	Pf growth 96h inconclusive (no result: Vaccinia Venus, Vaccinia mCherry, Pf growth 48h)
O=C(CCC1CCCCC1)NCCN1C2=NC[C@@H](Cc3ccccc3)N2C[C@H]1Cc1ccc(O)cc1	Pf growth 96h 2.3µM, Vaccinia Venus inconclusive, Pf growth 48h inconclusive
O=C(c1ccc(NC(=S)Nc2ccc(F)cc2F)cc1)N1CCOCC1	none
CC(C)(C)NC(=O)Cn1ccc(=N)c2ccccc21	Pf growth 48h inconclusive
O=C(/C=C/c1cccs1)N1CCC2(CC1)Oc1ccc(F)cc1C(=O)C21CC(c2ccc(Cl)cc2)=NO1 (stereo not drawn)	Pf growth 96h 1.9µM, Pf growth 48h 9.3µM
CC1=NN(C2=NS(=O)(=O)c3ccccc32)C(C)(O)C1 (stereo not drawn)	none (no result: Pf growth 48h)
CCCCc1ncc(CN2CCC(CC3CCCCO3)(C(=O)OCC)CC2)[nH]1 (stereo not drawn)	Pf growth 96h inconclusive, Pf growth 48h inconclusive
S=c1[nH]nc(-c2ccccc2)n1Cc1ccccc1	Pf growth 96h 0.415µM
Nc1nc(COC(=O)CCC(=O)c2ccccc2)nc(Nc2ccccc2)n1	Pf growth 96h inconclusive (no result: NS1 inh)
COC(=O)c1ccc(COc2ccccc2/C=N/NS(=O)(=O)c2ccccc2)cc1	HCV inh 10µM (no result: Vaccinia Venus, Vaccinia mCherry)
O=C(COC(=O)c1cc(S(=O)(=O)N2CCCCC2)ccc1N1CCOCC1)NCCc1ccc(F)cc1	Pf growth 96h inconclusive, Vaccinia mCherry inconclusive, NS1 inh inconclusive, Pf growth 48h inconclusive
Cc1ccc2nc(Nc3nc(C)cc(C(F)(F)F)n3)nc(C)c2c1	Pf growth 96h 5.2µM, Pf growth 48h inconclusive
COC(=O)c1ccc(/C=C/C(=O)c2ccc(OC)c(OC)c2)cc1	Pf growth 96h inconclusive, Vaccinia Venus inconclusive, Pf growth 48h 10µM, HCV inh inconclusive (no result: Vaccinia mCherry)
Cn1c(CSCc2ccccc2)nnc1SCC(=O)Nc1nccs1	Pf growth 96h 5.86µM, Pf growth 48h inconclusive (no result: Vaccinia Venus, Vaccinia mCherry)
C/C(=N\NC(=S)NC(C)C)c1ccc(Cl)s1	Pf growth 96h inconclusive, HCV inh 6.3µM
NC(=O)CSc1nnc(COc2cccc3ccccc23)o1	Pf growth 96h 12µM (no result: Vaccinia Venus, Vaccinia mCherry)
c1ccc(Nc2nc(N3CCCCC3)nc(N3CCNCC3)n2)cc1	Pf growth 96h inconclusive, Pf growth 48h inconclusive, HCV inh inconclusive
CCOC(=O)CSc1nc(C2CC2)cc(-c2ccc(Cl)cc2)c1C#N	Pf growth 48h 10µM
COc1ccc(/C=N/Nc2cc(C)nc3c(C)cccc23)cc1	Pf growth 48h inconclusive, HCV inh 13µM (no result: Vaccinia Venus, Vaccinia mCherry)
COc1ccc2oc(=O)c(-c3csc(Nc4ccc(O)cc4)n3)cc2c1	Vaccinia Venus inconclusive, Vaccinia mCherry inconclusive, NS1 inh inconclusive, Pf growth 48h inconclusive, HCV inh 11µM
S=c1[nH]nc(-c2ccc(Cl)cc2)n1Cc1ccccc1	none
Cc1ccc(S(=O)(=O)Nc2ccccc2CNc2ncc(Br)cc2Br)cc1	Pf growth 96h inconclusive, Pf growth 48h inconclusive, HCV inh inconclusive
CN1C(=O)NC(c2cccc(O)c2)C(C(=O)c2cccs2)C1(O)C(F)(F)F (stereo not drawn)	none
O=C1c2ccccc2C(=O)N1CCc1c[nH]c2ccc(O)cc12	Pf growth 96h 3.29µM, Vaccinia mCherry inconclusive, HCV inh inconclusive
CN(Cc1ccco1)C(=O)CN1C(=O)NC(c2ccccc2)(c2ccccc2)C1=O	Pf growth 96h inconclusive, Pf growth 48h inconclusive (no result: NS1 inh)
COc1ccc(/C=C/C(=O)c2cc(Br)ccc2OC(=O)c2ccco2)cc1OC	NS1 inh inconclusive, Pf growth 48h 12µM
O=C(CC1S/C(=N/N=C/c2cccs2)NC1=O)Nc1ccc(Cl)cc1 (stereo not drawn)	Pf growth 96h 1.85µM
Cc1c2ccncc2c(C)c2c1[nH]c1ccccc12	Pf growth 96h 1µM, Vaccinia Venus 10µM, Vaccinia mCherry 11µM, Pf growth 48h 1µM, HCV inh inconclusive
COCCN1CCn2c(nc3cc(Nc4nnc(C)c5ccccc45)ccc32)C1	Pf growth 48h inconclusive (no result: Vaccinia Venus, Vaccinia mCherry)
Cc1cccc(Nc2nc(N3CCCC3)nc(N3CCCC3)n2)c1	Pf growth 96h inconclusive, HCV inh inconclusive (no result: Vaccinia Venus, Vaccinia mCherry, Pf growth 48h)
Cn1c2c(c(=O)n(C)c1=O)C(c1ccccc1OC(F)F)C1=C(CCCC1=O)N2 (stereo not drawn)	HCV inh 2.8µM (no result: Vaccinia Venus, Vaccinia mCherry)
CCN(C(=O)CSc1nc2cc(C(F)(F)F)ccc2n1Cc1ccccc1)C1CCS(=O)(=O)C1 (stereo not drawn)	Pf growth 96h 9.28µM, Pf growth 48h 10.4µM, HCV inh inconclusive
CCn1c(SCC(=O)NNC(=O)Cc2ccccc2)nnc1-c1ccncc1	Pf growth 96h 0.33µM, Pf growth 48h 1.5µM
O=C(NCc1ccccc1)c1onc(CSc2ccccc2)c1C(=O)NCC1CC1	Pf growth 96h inconclusive, Vaccinia Venus inconclusive, Pf growth 48h inconclusive, HCV inh 10µM
O=C(CSc1nnc(-c2ccncc2)n1CCc1ccccc1)NCc1ccccc1	Pf growth 96h inconclusive, Pf growth 48h inconclusive (no result: Vaccinia Venus, Vaccinia mCherry)
COC(=O)c1ccc(Oc2nc(Nc3ccccc3)nc(N(C)C)n2)cc1	Pf growth 48h inconclusive, HCV inh 11µM (no result: Vaccinia Venus, Vaccinia mCherry)
O=C(Nc1ccccc1F)c1ccncc1	none
N#Cc1c(N2CCCC(O)C2)nc(N)c2c(N)nc3c(c12)CC(=O)N3C12CC3CC(CC(C3)C1)C2 (stereo not drawn)	Pf growth 96h 0.21µM, Pf growth 48h inconclusive, HCV inh 4µM (no result: Vaccinia Venus, Vaccinia mCherry)
Cc1cccc(S(=O)(=O)NC(=O)C2(C)CCN2C(=O)Cc2cccs2)c1 (stereo not drawn)	none (no result: Pf growth 96h, NS1 inh, Pf growth 48h, HCV inh)
Cc1ccn2c(=O)c(C(=O)NCc3ccccc3Cl)c(O)nc2c1	none (no result: Pf growth 96h, NS1 inh, Pf growth 48h, HCV inh)
